Data reported in PubChem BioAssay (NCI).
The panel holds about 79,000 compounds, 15% with a hit somewhere; the sample as a whole holds those more often. The source made the active and inactive calls. No stated cut-off is given here; in the data, active means growth inhibition above about 70%; inactive means the rest.

Legend:
[1] = NCI Yeast Anticancer Drug Screen. Data for the rad50 strain (AID 155);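 further: 0% = growth of vehicle-only cultures of the same strain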; conditions: S. cerevisiae rad50 strain growth inhibition, stronger effect = higher value
Outline: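 Vehicle-treated cultures provide the reference for the growth inhibition reported for compound-exposed, repair-deficient yeast.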

[2] = NCI Yeast Anticancer Drug Screen. Data for the mec2-1 strain (AID 157); conditions: S. cerevisiae mec2-1 strain, stronger effect = higher value
Outline: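 Readout is yeast growth inhibition, normalised to vehicle-treated controls, in the mec2-1 strain exposed to compound.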

[3] = NCI Yeast Anticancer Drug Screen. Data for the sgs1 mgt1 strain (AID 161);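 further: 0% = growth of cultures given vehicle only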; conditions: S. cerevisiae sgs1 mgt1 strain, stronger effect = higher value
Outline: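 Yeast cells carrying a defined DNA-repair defect were exposed to test compounds. Growth inhibition was measured relative to vehicle-treated controls.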

[4] = NCI Yeast Anticancer Drug Screen. Data for the cln2 rad14 strain (AID 165);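 further: 0% = growth equal to vehicle treated cultures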; conditions: S. cerevisiae cln2 rad14 strain, stronger effect = higher value
Outline: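 Relative to vehicle controls, growth inhibition of compound-treated cln2 rad14 yeast was recorded.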

[5] = NCI Yeast Anticancer Drug Screen. Data for the bub3 strain (AID 167); conditions: S. cerevisiae bub3 mutant strain, stronger effect = higher value
Outline: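 Mutant yeast screening strain plus compound; vehicle-treated cultures serve as the 0% inhibition reference.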

[6] = NCI Yeast Anticancer Drug Screen. Data for the mlh1 rad18 strain (AID 175); conditions: S. cerevisiae mlh1 rad18 strain growth inhibition, stronger effect = higher value
Outline: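 Test agents were incubated with a yeast strain of defined genotype (DNA damage repair defect). Inhibition of growth was derived by comparison with vehicle-exposed cultures.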

[7] = at 5.0 µM (retest, dose inferred, filed as 0.5)
[8] = at 50.0 µM (retest, dose inferred, filed as 5.0)

Measured: growth inhibition

OC1CCCCC1Cc1ccc(Cl)cc1 (configuration not stated)
inactive: [1]; [7] -2% | [1]; [8] 56% | [2]; [7] 4% | [2]; [8] 26% | [3]; [7] 4% | [3]; [8] 31% | [3]; at 50.0 µM 65.3% | [4]; [7] -2% | [4]; [8] 30% | [5]; [7] 32% | [6]; [7] -2% | [6]; [8] 45%
active: [1]; at 50.0 µM 90.5% | [2]; at 50.0 µM 93.8% | [4]; at 50.0 µM 90% | [5]; [8] 97% | [5]; at 50.0 µM 98.8% | [6]; at 50.0 µM 93.4%

COc1ccc(C2=C(Cl)C(=O)N(c3ccccc3Cl)C(=O)C2(Cl)Cl)cc1
inactive: [1]; [7] 19% | [2]; [7] -1% | [3]; [7] 17% | [4]; [7] -5% | [5]; [7] 0% | [6]; [7] 17%
active: [1]; [8] 96% | [1]; at 50.0 µM 92.7% | [2]; [8] 95% | [2]; at 50.0 µM 98.7% | [3]; [8] 97% | [3]; at 50.0 µM 97.5% | [4]; [8] 96% | [4]; at 50.0 µM 71.5% | [5]; [8] 97% | [5]; at 50.0 µM 97.1% | [6]; [8] 80% | [6]; at 50.0 µM 97.4%

CCN(CC)c1c(C(=O)/C=C/c2ccc(Cl)cc2)c(-c2ccccc2)nn(C)c1=O
inactive: [1]; [7] 18% | [2]; [7] 15% | [3]; [7] 14% | [4]; [7] 7% | [5]; [7] 8% | [6]; [7] 24%
active: [1]; [8] 85% | [1]; at 50.0 µM 82.5% | [2]; [8] 91% | [2]; at 50.0 µM 85.9% | [3]; [8] 73% | [3]; at 50.0 µM 81% | [4]; [8] 82% | [4]; at 50.0 µM 83.7% | [5]; [8] 92% | [5]; at 50.0 µM 84% | [6]; [8] 92% | [6]; at 50.0 µM 81.8%

CC[N+](C)(CC)CCCOC(=O)c1ccccc1Oc1ccc(C)cc1
inactive: [1]; [7] 1% | [1]; [8] 0% | [2]; [7] -17% | [2]; [8] -8% | [2]; at 50.0 µM 13.8% | [3]; [7] -9% | [3]; [8] -7% | [3]; at 50.0 µM 21.9% | [4]; [7] -4% | [4]; [8] -6% | [4]; at 50.0 µM -0.85% | [5]; [7] 2% | [5]; [8] 42% | [5]; at 50.0 µM 12.8% | [6]; [7] 15% | [6]; [8] 3% | [6]; at 50.0 µM 14.9%
active: [1]; at 50.0 µM 75.5%

CN(CCO)CCn1cnc2c1c(=O)n(C)c(=O)n2C
inactive: [1]; [7] -7% | [1]; [8] 5% | [1]; at 50.0 µM -36.7% | [2]; [7] -8% | [2]; [8] 9% | [2]; at 50.0 µM -13.9% | [3]; [7] 7% | [3]; [8] -2% | [3]; at 50.0 µM 1.65% | [4]; [7] -15% | [4]; [8] -12% | [4]; at 50.0 µM -21.8% | [5]; [7] -4% | [5]; [8] 9% | [5]; at 50.0 µM -7.15% | [6]; [7] -11% | [6]; [8] -1% | [6]; at 50.0 µM -5.9%

c1ccc2c(CCc3ccncc3)c[nH]c2c1
active: [1]; [8] 78% | [3]; [8] 82% | [5]; [8] 75%
inactive: [1]; [7] 2% | [1]; at 50.0 µM 46.8% | [2]; [7] -4% | [2]; [8] 59% | [2]; at 50.0 µM 45.1% | [3]; [7] 11% | [3]; at 50.0 µM 50.1% | [4]; [7] -13% | [4]; [8] 69% | [4]; at 50.0 µM 6.25% | [5]; [7] -10% | [5]; at 50.0 µM 4.8% | [6]; [7] -13% | [6]; [8] 65% | [6]; at 50.0 µM 57.5%

CN(C)c1ccc(/C=C2/Oc3ccc(Cl)cc3C2=O)cc1
active: [1]; [8] 98% | [1]; at 50.0 µM 87.8% | [2]; [8] 98% | [2]; at 50.0 µM 90.7% | [3]; [8] 97% | [3]; at 50.0 µM 89.5% | [4]; [8] 97% | [4]; at 50.0 µM 89% | [5]; [8] 98% | [5]; at 50.0 µM 89.9% | [6]; [8] 97% | [6]; at 50.0 µM 86%
inactive: [1]; [7] -2% | [2]; [7] 25% | [3]; [7] -5% | [4]; [7] 28% | [5]; [7] -24% | [6]; [7] 19%

CNC(=S)/N=c1/sc([N+](=O)[O-])c(C)n1C
inactive: [1]; [7] -26% | [1]; [8] -4% | [1]; at 50.0 µM 65.5% | [2]; [7] -6% | [2]; [8] 0% | [2]; at 50.0 µM 12.5% | [3]; [7] -7% | [3]; [8] 7% | [3]; at 50.0 µM 67.7% | [4]; [7] -33% | [4]; [8] -14% | [4]; at 50.0 µM -1.95% | [5]; [7] -4% | [5]; [8] 5% | [5]; at 50.0 µM 44.9% | [6]; [7] -20% | [6]; [8] -12% | [6]; at 50.0 µM 54.8%

CCO/C=C1\C(=O)C=C(C)CC1c1ccc(OC)c(OC)c1OC (configuration not stated)
active: [1]; [8] 84% | [2]; [8] 81% | [3]; [8] 86% | [5]; [8] 80% | [6]; [8] 88% | [6]; at 50.0 µM 86.7%
inactive: [1]; [7] 3% | [1]; at 50.0 µM 53.1% | [2]; [7] 4% | [2]; at 50.0 µM 38% | [3]; [7] 7% | [3]; at 50.0 µM 47.6% | [4]; [7] -5% | [4]; [8] 55% | [4]; at 50.0 µM 16.6% | [5]; [7] -8% | [5]; at 50.0 µM 41.7% | [6]; [7] 4%
